Data taken from the supplement of paper PMC10849652.
About 7,900 targets were measured; listed, in parts, are those with a hit and a random draw of the rest. About 0.6% of all pairs of compound and target were hits. A number with no mark means an inactive call.

Key:
Test in all cases: log2 fold change, soluble protein after heating vs DMSO (PISA); higher = thermal stabilisation; K562 cells, 10 uM, 30 min; active = over 0.2 and 3.5 SD of the protein, either way, in both replicates (recomputed)
bafetinib = compound: Cc1ccc(NC(=O)c2ccc(CN3CC[C@H](N(C)C)C3)c(C(F)(F)F)c2)cc1Nc1nccc(-c2cncnc2)n1 [bafetinib]
Outline: (§1)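 K562 cells at 2×10^6 cells/mL were treated with 10 μM compound for 30 min. Aliquots were heated for 3 min across 48°C-58°C, pooled, and extracted in PBS with 0.5% NP-40 at 4°C; soluble protein was the supernatant after 21,000xg for 90 min. Soluble protein was quantified by TMTpro 16plex LC-MS/MS with channel sums equalised, and reported as log2 fold change in thermal stability against DMSO controls, with values from duplicates.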

[1] = compound: Cc1cccc(CC(=O)N2CCc3c2ccc(-c2cn(C)c4ncnc(N)c24)c3F)n1
Outline: as §1

nilotinib = compound: Cc1cn(-c2cc(NC(=O)c3ccc(C)c(Nc4nccc(-c5cccnc5)n4)c3)cc(C(F)(F)F)c2)cn1 [nilotinib]
Outline: as §1

[2] = compound: Cc1nc(Nc2n[nH]c3c2CN(C(=O)N[C@H](CN(C)C)c2ccccc2)C3(C)C)c2sccc2n1
Outline: as §1

dasatinib = compound: Cc1nc(Nc2ncc(C(=O)Nc3c(C)cccc3Cl)s2)cc(N2CCN(CCO)CC2)n1 [dasatinib]
Outline: as §1

[3] = compound: Cc1ncc(-c2ccnc(Nc3ccc(S(C)(=O)=O)cc3)n2)n1C(C)C
Outline: as §1

[4] = compound: Cn1cc(-c2ccc3c(c2)CCN3C(=O)Cc2cccc(C(F)(F)F)c2)c2c(N)ncnc21
Outline: as §1

[5] = compound: Cn1cc(-c2ccc3nnc(C(F)(F)c4ccc5ncccc5c4)n3n2)cn1
Outline: as §1

tipifarnib = compound: Cn1cncc1[C@@](N)(c1ccc(Cl)cc1)c1ccc2c(c1)c(-c1cccc(Cl)c1)cc(=O)n2C [tipifarnib]
Outline: as §1

mubritinib = compound: FC(F)(F)c1ccc(/C=C/c2nc(COc3ccc(CCCCn4ccnn4)cc3)co2)cc1 [mubritinib]
Outline: as §1

NDUFAF6 (UniProt Q330K2)
Chain of UniProt Q330K2 (Q330K2 whole entry, looked up): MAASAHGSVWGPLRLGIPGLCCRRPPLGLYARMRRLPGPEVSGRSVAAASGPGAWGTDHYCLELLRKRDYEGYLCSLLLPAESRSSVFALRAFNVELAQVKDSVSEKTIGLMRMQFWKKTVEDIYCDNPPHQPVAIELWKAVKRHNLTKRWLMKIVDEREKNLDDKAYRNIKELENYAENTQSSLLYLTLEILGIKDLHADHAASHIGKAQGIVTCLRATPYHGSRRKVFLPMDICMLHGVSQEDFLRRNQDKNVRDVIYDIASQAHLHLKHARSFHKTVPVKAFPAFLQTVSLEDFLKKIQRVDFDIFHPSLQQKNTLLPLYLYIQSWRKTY
log2 fold change (bafetinib): -0.178
log2 fold change [1]: 0.014
log2 fold change (nilotinib): 0.01
log2 fold change [2]: -0.096
log2 fold change (dasatinib): -0.064
log2 fold change [3]: 0.017
log2 fold change [4]: 0.01
log2 fold change [5]: 0
log2 fold change (tipifarnib): -0.11
log2 fold change (mubritinib): 0.028

NCKAP1 isoform 2 (UniProt Q9Y2A7)
log2 fold change (bafetinib): -0.028
log2 fold change [1]: 0.08
log2 fold change (nilotinib): -0.016
log2 fold change [2]: -0.045
log2 fold change (dasatinib): -0.096
log2 fold change [3]: -0.04
log2 fold change [4]: 0.04
log2 fold change [5]: -0.004
log2 fold change (tipifarnib): -0.005
log2 fold change (mubritinib): 0.002

NMNAT1 (UniProt Q9HAN9)
Chain of UniProt Q9HAN9 (Q9HAN9 whole entry, looked up): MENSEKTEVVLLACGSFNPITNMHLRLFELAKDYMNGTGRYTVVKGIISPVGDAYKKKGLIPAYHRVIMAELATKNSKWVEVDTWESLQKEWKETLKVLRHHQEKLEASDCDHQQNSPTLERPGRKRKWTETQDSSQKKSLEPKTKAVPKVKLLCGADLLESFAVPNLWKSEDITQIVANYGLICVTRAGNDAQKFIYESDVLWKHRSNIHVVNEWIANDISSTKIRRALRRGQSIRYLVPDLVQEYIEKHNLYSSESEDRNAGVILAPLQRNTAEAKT
log2 fold change (bafetinib): 0.052
log2 fold change [1]: -0.034
log2 fold change (nilotinib): -0.073
log2 fold change [2]: 0.023
log2 fold change (dasatinib): 0.159
log2 fold change [3]: -0.047
log2 fold change [4]: -0.143
log2 fold change [5]: -0.21
log2 fold change (tipifarnib): 0.118
log2 fold change (mubritinib): -0.047

NUDCD2 (UniProt Q8WVJ2)
Chain of UniProt Q8WVJ2 (Q8WVJ2 whole entry, looked up): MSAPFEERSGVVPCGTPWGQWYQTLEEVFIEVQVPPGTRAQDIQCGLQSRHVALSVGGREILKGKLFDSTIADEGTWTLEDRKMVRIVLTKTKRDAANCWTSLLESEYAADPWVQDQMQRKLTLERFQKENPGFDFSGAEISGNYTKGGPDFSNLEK
log2 fold change (bafetinib): 0.017
log2 fold change [1]: 0.033
log2 fold change (nilotinib): -0.119
log2 fold change [2]: -0.216
log2 fold change (dasatinib): -0.171
log2 fold change [3]: -0.026
log2 fold change [4]: 0.02
log2 fold change [5]: 0.066
log2 fold change (tipifarnib): -0.1
log2 fold change (mubritinib): 0.077

MYH11 isoform 2 (UniProt P35749)
Chain of UniProt P35749 (P35749 whole entry, looked up): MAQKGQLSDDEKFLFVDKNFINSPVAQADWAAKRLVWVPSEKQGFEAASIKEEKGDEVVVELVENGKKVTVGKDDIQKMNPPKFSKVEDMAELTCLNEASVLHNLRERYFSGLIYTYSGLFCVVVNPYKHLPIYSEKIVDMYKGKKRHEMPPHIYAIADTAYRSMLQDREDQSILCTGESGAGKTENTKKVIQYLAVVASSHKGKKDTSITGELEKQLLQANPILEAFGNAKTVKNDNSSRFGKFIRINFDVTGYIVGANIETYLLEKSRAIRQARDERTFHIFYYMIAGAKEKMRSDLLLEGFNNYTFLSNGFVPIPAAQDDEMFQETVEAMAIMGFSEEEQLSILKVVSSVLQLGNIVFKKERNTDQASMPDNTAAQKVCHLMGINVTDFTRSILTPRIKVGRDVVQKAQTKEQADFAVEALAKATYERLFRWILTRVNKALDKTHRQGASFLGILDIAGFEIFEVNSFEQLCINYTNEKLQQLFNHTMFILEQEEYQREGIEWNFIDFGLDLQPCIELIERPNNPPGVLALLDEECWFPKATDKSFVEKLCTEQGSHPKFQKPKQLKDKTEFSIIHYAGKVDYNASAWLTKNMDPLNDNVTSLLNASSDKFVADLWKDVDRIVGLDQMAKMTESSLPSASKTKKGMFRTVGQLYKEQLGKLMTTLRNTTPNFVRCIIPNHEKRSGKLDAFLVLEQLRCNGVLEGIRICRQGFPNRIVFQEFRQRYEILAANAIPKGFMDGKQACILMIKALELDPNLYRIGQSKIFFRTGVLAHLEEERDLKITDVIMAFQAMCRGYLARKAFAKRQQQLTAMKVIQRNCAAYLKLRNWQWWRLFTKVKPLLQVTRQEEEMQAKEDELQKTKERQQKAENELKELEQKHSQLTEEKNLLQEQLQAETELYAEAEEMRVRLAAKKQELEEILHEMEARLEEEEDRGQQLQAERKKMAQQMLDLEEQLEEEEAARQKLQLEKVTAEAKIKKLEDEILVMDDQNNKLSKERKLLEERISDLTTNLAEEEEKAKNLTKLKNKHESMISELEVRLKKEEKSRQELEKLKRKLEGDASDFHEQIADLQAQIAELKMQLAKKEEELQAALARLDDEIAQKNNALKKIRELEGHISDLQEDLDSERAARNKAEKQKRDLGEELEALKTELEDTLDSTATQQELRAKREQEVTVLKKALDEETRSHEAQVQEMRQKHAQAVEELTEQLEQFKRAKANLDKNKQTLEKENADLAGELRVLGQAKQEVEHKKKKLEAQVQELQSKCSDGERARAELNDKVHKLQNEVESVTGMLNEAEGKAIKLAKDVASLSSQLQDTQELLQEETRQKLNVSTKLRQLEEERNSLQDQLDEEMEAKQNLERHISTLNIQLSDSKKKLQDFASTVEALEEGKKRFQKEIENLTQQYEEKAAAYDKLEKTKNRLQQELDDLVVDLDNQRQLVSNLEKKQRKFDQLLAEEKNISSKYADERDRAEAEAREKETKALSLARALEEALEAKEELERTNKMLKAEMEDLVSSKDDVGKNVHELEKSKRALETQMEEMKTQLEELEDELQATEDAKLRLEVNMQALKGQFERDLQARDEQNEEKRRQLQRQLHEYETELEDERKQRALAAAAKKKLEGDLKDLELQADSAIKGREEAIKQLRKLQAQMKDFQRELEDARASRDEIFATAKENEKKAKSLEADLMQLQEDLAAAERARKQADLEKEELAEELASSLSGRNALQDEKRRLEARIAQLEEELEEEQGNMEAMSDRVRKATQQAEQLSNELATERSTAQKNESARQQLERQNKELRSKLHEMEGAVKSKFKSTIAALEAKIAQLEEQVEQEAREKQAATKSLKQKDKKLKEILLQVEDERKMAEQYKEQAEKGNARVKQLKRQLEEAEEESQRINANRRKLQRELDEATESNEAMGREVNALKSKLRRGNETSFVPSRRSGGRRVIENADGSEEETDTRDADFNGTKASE
log2 fold change (bafetinib): -0.055
log2 fold change [1]: -0.016
log2 fold change (nilotinib): 0.05
log2 fold change [2]: 0.014
log2 fold change (dasatinib): -0.027
log2 fold change [3]: -0.025
log2 fold change [4]: 0.039
log2 fold change [5]: -0.001
log2 fold change (tipifarnib): 0.005
log2 fold change (mubritinib): 0.007

NDUFB8 (UniProt O95169)
log2 fold change (bafetinib): -0.029
log2 fold change [1]: -0.002
log2 fold change (nilotinib): 0.015
log2 fold change [2]: 0.027
log2 fold change (dasatinib): 0.056
log2 fold change [3]: -0.04
log2 fold change [4]: -0.08
log2 fold change [5]: 0.154
log2 fold change (tipifarnib): 0.071
log2 fold change (mubritinib): 0.027

PAFAH1B2 (UniProt P68402)
Chain of UniProt P68402 (P68402 whole entry, looked up): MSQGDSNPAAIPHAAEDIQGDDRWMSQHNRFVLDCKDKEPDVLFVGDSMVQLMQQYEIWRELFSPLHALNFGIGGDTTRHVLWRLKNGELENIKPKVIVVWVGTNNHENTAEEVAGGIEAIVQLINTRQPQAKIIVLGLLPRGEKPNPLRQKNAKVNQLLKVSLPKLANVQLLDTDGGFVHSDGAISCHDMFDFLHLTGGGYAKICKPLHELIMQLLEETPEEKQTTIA
log2 fold change (bafetinib): -0.025
log2 fold change [1]: 0.035
log2 fold change (nilotinib): 0.067
log2 fold change [2]: -0.121
log2 fold change (dasatinib): -0.011
log2 fold change [3]: -0.075
log2 fold change [4]: 0.024
log2 fold change [5]: 0.003
log2 fold change (tipifarnib): 0.188
log2 fold change (mubritinib): 0.092

NMT1 (UniProt P30419)
Chain of UniProt P30419 (P30419 whole entry, looked up): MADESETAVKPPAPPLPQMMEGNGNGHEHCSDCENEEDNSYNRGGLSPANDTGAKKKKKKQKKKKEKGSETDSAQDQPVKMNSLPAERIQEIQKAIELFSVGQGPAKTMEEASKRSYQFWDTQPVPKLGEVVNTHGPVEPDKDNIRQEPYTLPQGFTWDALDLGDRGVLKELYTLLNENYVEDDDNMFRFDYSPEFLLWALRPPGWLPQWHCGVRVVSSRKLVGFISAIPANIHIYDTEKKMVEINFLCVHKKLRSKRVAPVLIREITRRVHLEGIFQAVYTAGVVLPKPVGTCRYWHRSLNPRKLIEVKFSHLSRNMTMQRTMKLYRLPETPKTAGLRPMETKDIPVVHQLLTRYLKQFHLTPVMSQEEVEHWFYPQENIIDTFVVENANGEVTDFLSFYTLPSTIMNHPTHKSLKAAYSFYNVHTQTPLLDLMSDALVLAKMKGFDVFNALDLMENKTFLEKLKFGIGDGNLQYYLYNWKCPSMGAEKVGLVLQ
log2 fold change (bafetinib): 0.064
log2 fold change [1]: -0.026
log2 fold change (nilotinib): 0.049
log2 fold change [2]: 0.06
log2 fold change (dasatinib): -0.012
log2 fold change [3]: -0.003
log2 fold change [4]: 0.026
log2 fold change [5]: -0.001
log2 fold change (tipifarnib): -0.026
log2 fold change (mubritinib): 0.076

NOL11 (UniProt Q9H8H0)
log2 fold change (bafetinib): -0.042
log2 fold change [1]: 0.017
log2 fold change (nilotinib): -0.016
log2 fold change [2]: 0.017
log2 fold change (dasatinib): 0.017
log2 fold change [3]: 0.11
log2 fold change [4]: -0.006
log2 fold change [5]: 0.001
log2 fold change (tipifarnib): 0.036
log2 fold change (mubritinib): -0.012

NME1 isoform 2 (UniProt P15531)
Chain of UniProt P15531 (P15531 whole entry, looked up): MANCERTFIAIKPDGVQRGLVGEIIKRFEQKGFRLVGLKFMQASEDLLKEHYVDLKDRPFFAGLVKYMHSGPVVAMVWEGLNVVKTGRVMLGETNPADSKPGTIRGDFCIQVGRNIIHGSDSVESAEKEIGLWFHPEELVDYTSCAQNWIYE
log2 fold change (bafetinib): 0.011
log2 fold change [1]: -0.175
log2 fold change (nilotinib): -0.115
log2 fold change [2]: 0.182
log2 fold change (dasatinib): -0.286
log2 fold change [3]: -0.003
log2 fold change [4]: 0.088
log2 fold change [5]: -0.013
log2 fold change (tipifarnib): 0.06
log2 fold change (mubritinib): -0.103

MOB2 isoform 3 (UniProt Q70IA6)
Chain of UniProt Q70IA6 (Q70IA6 whole entry, looked up): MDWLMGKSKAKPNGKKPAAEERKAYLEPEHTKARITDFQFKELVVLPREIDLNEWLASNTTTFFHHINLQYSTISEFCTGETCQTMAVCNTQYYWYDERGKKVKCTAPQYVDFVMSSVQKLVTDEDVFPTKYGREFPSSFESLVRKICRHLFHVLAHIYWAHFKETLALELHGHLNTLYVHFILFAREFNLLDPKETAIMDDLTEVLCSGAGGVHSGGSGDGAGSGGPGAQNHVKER
log2 fold change (bafetinib): 0.005
log2 fold change [1]: -0.039
log2 fold change (nilotinib): -0.133
log2 fold change [2]: -1.47 (active)
log2 fold change [3]: 0.03
log2 fold change [4]: -0.069
log2 fold change [5]: 0.056
log2 fold change (tipifarnib): 0.013
log2 fold change (mubritinib): -0.108

MYL12B (UniProt O14950)
log2 fold change (bafetinib): -0.049
log2 fold change [1]: 0.042
log2 fold change (nilotinib): 0.031
log2 fold change [2]: 0.001
log2 fold change (dasatinib): 0.001
log2 fold change [3]: -0.002
log2 fold change [4]: 0.117
log2 fold change [5]: -0.046
log2 fold change (tipifarnib): -0.038
log2 fold change (mubritinib): 0.064

NECTIN2 isoform 2 (UniProt Q92692)
Chain of UniProt Q92692 (Q92692 whole entry, looked up): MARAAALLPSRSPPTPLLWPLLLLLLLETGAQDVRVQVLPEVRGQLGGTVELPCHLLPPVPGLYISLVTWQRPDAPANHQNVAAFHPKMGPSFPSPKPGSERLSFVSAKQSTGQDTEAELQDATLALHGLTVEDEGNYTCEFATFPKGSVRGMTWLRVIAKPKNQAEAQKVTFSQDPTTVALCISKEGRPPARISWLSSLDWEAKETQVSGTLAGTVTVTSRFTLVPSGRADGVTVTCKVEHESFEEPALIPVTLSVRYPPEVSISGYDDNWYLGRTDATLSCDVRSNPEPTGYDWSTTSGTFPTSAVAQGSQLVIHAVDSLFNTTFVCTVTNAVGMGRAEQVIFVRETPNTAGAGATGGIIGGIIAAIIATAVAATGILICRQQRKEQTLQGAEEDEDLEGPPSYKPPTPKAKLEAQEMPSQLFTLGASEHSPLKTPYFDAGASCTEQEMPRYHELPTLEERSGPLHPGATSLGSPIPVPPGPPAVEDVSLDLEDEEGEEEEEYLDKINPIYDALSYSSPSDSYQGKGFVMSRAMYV
log2 fold change (bafetinib): -0.64
log2 fold change [1]: 0.145
log2 fold change (nilotinib): 0.129
log2 fold change [2]: -0.016
log2 fold change (dasatinib): 0.001
log2 fold change [3]: 0.006
log2 fold change [5]: -0.129
log2 fold change (mubritinib): -0.049

NMT2 (UniProt O60551)
Chain of UniProt O60551 (O60551 whole entry, looked up): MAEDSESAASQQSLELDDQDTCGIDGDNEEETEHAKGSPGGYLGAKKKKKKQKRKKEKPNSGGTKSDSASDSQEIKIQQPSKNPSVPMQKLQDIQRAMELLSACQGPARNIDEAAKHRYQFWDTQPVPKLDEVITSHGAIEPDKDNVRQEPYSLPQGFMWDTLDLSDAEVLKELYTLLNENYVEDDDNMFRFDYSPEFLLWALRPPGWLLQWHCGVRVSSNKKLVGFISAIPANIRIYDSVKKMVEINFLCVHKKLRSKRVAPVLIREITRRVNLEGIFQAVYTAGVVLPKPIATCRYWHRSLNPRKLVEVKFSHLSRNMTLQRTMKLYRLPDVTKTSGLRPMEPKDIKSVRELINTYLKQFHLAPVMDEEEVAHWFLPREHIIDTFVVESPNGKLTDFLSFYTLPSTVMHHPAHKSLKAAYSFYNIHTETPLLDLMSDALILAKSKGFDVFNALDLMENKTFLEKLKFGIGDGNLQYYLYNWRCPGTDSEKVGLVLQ
log2 fold change (bafetinib): 0.021
log2 fold change [1]: 0.047
log2 fold change (nilotinib): 0.018
log2 fold change [2]: 0.083
log2 fold change (dasatinib): -0.088
log2 fold change [3]: -0.031
log2 fold change [4]: -0.003
log2 fold change [5]: 0.03
log2 fold change (tipifarnib): -0.015
log2 fold change (mubritinib): 0.041

NA, A0A096LPI6
log2 fold change (bafetinib): -0.076
log2 fold change [1]: -0.043
log2 fold change (nilotinib): 0
log2 fold change [2]: -0.007
log2 fold change (dasatinib): -0.005
log2 fold change [3]: -0.04
log2 fold change [4]: -0.003
log2 fold change [5]: -0.028
log2 fold change (tipifarnib): -0.038
log2 fold change (mubritinib): 0.024
